AmpC inh detg: inhibitors of E. coli AmpC beta-lactamase with detergent; Potency, µM (titrated, usually from 114 µM), hits mostly inhibitors; AID 485294; hit rate 0.041% among 370,000; P00811; AmpC hydrolysis of nitrocefin, absorbance 480 nm, 0.01% Triton; also: nearly all actives have a fitted effect of over 25% in size
Target sequence (P00811 whole entry, looked up): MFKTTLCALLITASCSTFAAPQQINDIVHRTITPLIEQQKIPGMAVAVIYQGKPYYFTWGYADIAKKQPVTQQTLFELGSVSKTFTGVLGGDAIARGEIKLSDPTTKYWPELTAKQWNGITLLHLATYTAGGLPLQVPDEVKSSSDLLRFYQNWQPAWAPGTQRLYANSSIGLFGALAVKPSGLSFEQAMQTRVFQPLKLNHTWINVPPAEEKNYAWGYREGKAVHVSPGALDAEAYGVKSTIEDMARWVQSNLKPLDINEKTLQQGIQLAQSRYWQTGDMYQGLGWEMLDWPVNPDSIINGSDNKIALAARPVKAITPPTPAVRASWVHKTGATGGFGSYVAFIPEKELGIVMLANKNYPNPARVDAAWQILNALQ
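20 mM phosphate pH 7.0 + 0.01% (detergent screen) or 0.0001% Triton X-100; 5.3 nM AmpC reagent; cpd preinc 15 min RT; nitrocefin (800 uM stock) to start; A480 q20 s × 4 min; Activity was normalised to no-enzyme and no-compound control wells.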
HCMV inh: inhibitors of human cytomegalovirus; HFF cells, HCMV-luciferase reporter, 72 h; hits give low values; activity change, negative = inhibition, % at 57.5 µM; hit rate 4.5% among 410,000; AID 1259415; in the data active = activity change below about -60%; inconclusive = no clear call, values can overlap the other calls; inactive = above about -39%
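HFF cells seeded 16 h at 37C, treated with compounds, infected with luciferase-reporter HCMV at MOI 1 PFU/cell; luciferase read at 72 h post infection, normalized to buffer-only and Salinomycin controls.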
HCV inhibitor: inhibitors of hepatitis C virus infection; hit rate 3.4% among 340,000; Potency, µM (doses to about 41.8 µM), hits mostly inhibitors; AID 651820; Huh7.5.1 HCVcc-Cre infection, luciferase reporter, 44 h
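Reporter virus HCVcc-Cre (~0.5 moi) infects cells exposed to compound; seeding density 1,000 cells/well with 4 h settling beforehand. Luminescence, 15 sec read, taken 44 h post-infection following a 15 min RT substrate incubation.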
AmpC no deterg: AmpC beta-lactamase inhibition without detergent. P00811. AID 485341. Potency, µM (doses to about 57.1 µM), most hits filed as inhibitors. hit rate 0.52% among 330,000. AmpC nitrocefin hydrolysis, absorbance 480 nm, 0.0001% Triton; also: nearly all actives have a fitted effect of over 20% in size
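20 mM phosphate pH 7.0 + 0.01% (detergent screen) or 0.0001% Triton X-100; 5.3 nM AmpC reagent; cpd preinc 15 min RT; nitrocefin (800 uM stock) to start; A480 q20 s × 4 min; Activity was normalised to no-enzyme and no-compound control wells.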
FMDV inh: foot and mouth disease virus antiviral activity; hit rate 1.2% among 410,000; AID 1159524; Potency, µM (top dose mostly 57.9 µM), most hits filed as inhibitors; FMDV antiviral cell-based qHTS; calls by dose curve; tested in HEK293T cells; also: read-out not given here; nearly all actives have a fitted effect of over 45% in size
Hits are given with their value; – = inactive; ? = inconclusive; · = not tested or not shown; + = active, no number; ! = repeats disagree. Shown are actives, neighbours in structure and some others; about 7.3% of the full set was active somewhere. Unless noted, calls follow the shape of the dose curve; as a rule, active = well fitted curve in the direction sought with a large enough effect; inconclusive = small, poorly fitted or top-dose-only effect, or another doubt; inactive = no such curve, though single readings can be large; an effect the other way counts as inactive or inconclusive.

SMILES | AmpC inh detg | HCMV inh | HCV inhibitor | AmpC no deterg | FMDV inh
CCCCn1nnnc1C1(C)CCC(=O)N1CCc1ccccc1F (stereo unspecified) | · | – | · | · | –
CCc1ccc(CN2CCC(n3nccc3NC(=O)c3ccccc3C)CC2)cc1 | – | – | 14.1µM | – | –
O=C(/C=C/c1ccco1)Nc1ccc2nc3n(c(=O)c2c1)CCCC3 | – | – | ? | – | –
C=C1C(=O)O[C@H]2C1CC[C@@](C)(O)C13C=CC(C)(C21)C1(C3)C(=O)O[C@@H]2C3C(C)=CCC3[C@](C)(O)C[C@H](OC(C)=O)C21 (stereo partly specified) | – | -90 | – | – | –
O=C(CN(c1cccc(C(F)(F)F)c1)S(=O)(=O)c1ccc(Cl)c([N+](=O)[O-])c1)NCc1ccccc1Cl | ? | – | ? | – | 40µM
O=C(/C=C/c1ccccc1)NC(=S)Nc1ccc(CN2CCOCC2)cc1 | ? | -75.7 | – | – | ?
CCN(CC)CCn1c(SCC(=O)Nc2cccc(OC)c2)nc2c(sc3ccccc32)c1=O | ? | – | 1.8µM | – | –
COc1ccc(OC)c(NC(=S)NN2CCOCC2)c1 | – | -102 | – | – | –
O=C(c1ccco1)N1CCC2(CC1)CCN(c1cccc(-c3ccccc3)c1)CC2 | · | · | · | · | –
Cc1ccccc1Nc1nc(N2CCOCC2)nc(N2CCOCC2)n1 | – | + | – | – | –
O=C(COc1ccc(C(=S)N2CCOCC2)cc1)Nc1ccccc1C(F)(F)F | – | -87 | ? | – | –
O=C(Nc1ccccc1)C1Cc2c(-c3ccco3)ccnc2O1 (stereo unspecified) | · | – | · | · | –
CCN(C(=O)CSc1nnc(C)c(=O)[nH]1)c1cccc2ccccc12 | · | – | – | – | –
COc1ccc(-c2nc(-c3ccccc3)c(-c3cc([N+](=O)[O-])ccc3C)[nH]2)cc1OC | – | -79.5 | 15.8µM | – | –
O=[N+]([O-])c1ccc(C[n+]2cccc3c4ccccc4ccc32)cc1 | – | -80.6 | – | – | –
NC(=S)NC(=O)/C=C/c1ccccc1 | – | -67.1 | ? | – | –
CCOC(=O)c1c(-c2ccccc2)csc1NC(=O)CSc1nc(N)cc(N)n1 | – | -66.6 | 12.6µM | – | 17.8µM
COc1ccc(C(=O)Nc2ccc(C3(C#N)CCCC3)cc2)cc1 | – | -75 | 5.6µM | – | –
Cc1nc2cc(NC(=O)[C@@H]3C[C@@H](Sc4ccccn4)CN3Cc3ccccc3)ccc2s1 | · | · | · | · | –
COc1ccc(-c2csc(NC3OC(=O)c4c3ccc(OC)c4OC)n2)cc1OC (stereo unspecified) | – | -98 | – | – | ?
O=[N+]([O-])c1ccc(O)c(-c2nc(-c3ccccc3)c(-c3cccs3)[nH]2)c1 | ? | -102.6 | 6.31µM | – | ?
COc1ccc(C(=O)Nc2ccnn2C2CCN(Cc3ccc4nonc4c3)CC2)cc1 | – | -94.0 | – | – | –
COc1ccc(NC(=O)c2ccccc2)cc1 | – | – | 0.56µM | – | –
COc1cc(OC)cc(C(=O)N2CCCC(n3cc(C(=O)NCC(C)C)nn3)C2)c1 (stereo unspecified) | · | · | · | · | –
Cc1ccc(C(=O)Nc2onc3c2CCCC3)cc1 | – | -74.9 | · | · | 8.91µM
SMILES | AmpC inh detg | HCMV inh | HCV inhibitor | AmpC no deterg | FMDV inh
Cc1ccc(CCc2nnc(SCC(=O)Nc3ccccc3Cl)n2-c2ccccc2)o1 | – | – | – | – | –
O=C(NCC1CC1)c1nnc2n1CCN(C(=O)c1cccc3c1OCCO3)C2 | · | – | · | · | ·
COc1ccc(-c2n[nH]c3c2C(c2ccc(OC)c(OC)c2)N(c2ccccc2)C3=O)cc1 (stereo unspecified) | – | – | – | – | ?
O=C(CCCCCn1c(=S)[nH]c2ccc(N3CCOCC3)cc2c1=O)NCc1ccc2c(c1)OCO2 | – | – | ? | – | –
COC(=O)C1=C(c2ccc(Cl)c(C(F)(F)F)c2)C[C@@H]2CC[C@H]1N2C(=O)NCCOc1ccccc1Cl | – | · | 10µM | – | ?
CCOc1ccc2nc(NC(=S)N(C)C)sc2c1 | – | – | ? | – | –
CN(C)C(=O)Oc1ccnc2cc(Cl)ccc12 | – | + | – | – | –
CCN1CCN(C(=O)/C=C/c2ccc(C(C)C)cc2)CC1 | · | – | – | · | –
O=C1CC(c2cccnc2)=NN1c1ccc(Cl)cc1Cl | – | -100 | – | – | –
CC(C)Oc1ccc2ccccc2c1CNC[C@H]1O[C@@H](n2ccc(=O)[nH]c2=O)[C@H](O)[C@@H]1O | · | – | · | · | –
COc1ccc(C(=O)OC(C(=O)c2ccccc2)c2ccccc2)cc1 (stereo unspecified) | – | – | – | – | –
CCCCCCn1ccc(=N)cc1 | – | -80 | 0.79µM | – | –
CC(C)c1nc(SCC(=O)N2CCCC2)c2ccccc2n1 | – | -78 | ? | – | –
COc1ccc(N/C=C(\C#N)c2ccc(OCCCF)cc2)cc1 | – | -91.2 | ? | – | –
O=C(COc1ccccc1-c1ccccc1)NCCN1C(=O)S/C(=C\c2cccnc2)C1=O | ? | – | – | – | 32µM
COc1ccc(OC)c(NC(=O)N2CCN(Cc3nc4ccc(C)cc4o3)CC2)c1 | – | – | · | · | –
CCOc1ccc(C(=O)Nc2cnn(Cc3ccc(Cl)c(Cl)c3)c2)cc1 | – | -70 | 13µM | – | ?
O=C(CN(c1cccc(C(F)(F)F)c1)S(=O)(=O)c1ccc(Cl)c([N+](=O)[O-])c1)NCc1ccccc1 | ? | – | ? | – | –
CCn1c2ccccc2c2cc(NC(=O)C(=O)N3CCOCC3)ccc21 | – | – | 11µM | – | –
CCN1CCC(O)(/C=C/c2ccc(C(C)C)cc2)C(C(=O)/C=C/c2ccc(C(C)C)cc2)C1 (stereo unspecified) | · | -61 | 7.9µM | · | 32µM
O=C(NCCOc1ccc(F)cc1)c1ccccc1SCc1ccccc1 | – | -62 | ? | – | –
COc1ccc(NS(=O)(=O)c2ccc(C)c(C(=O)N3CCC3)c2)cc1 | – | – | ? | – | –
CC(=O)c1cccc(NC(=O)C(C)OC(=O)c2cc(=O)[nH]c3ccccc23)c1 (stereo unspecified) | – | – | – | – | –
O=C(NCCc1ccc(C(F)(F)F)cc1)C1CCC(=O)N(CCCN2CCCC2=O)C1 (stereo unspecified) | – | – | – | – | –
Cc1ccc(C(=O)N2CCN(S(=O)(=O)c3ccc(Br)cc3)CC2)o1 | ? | – | – | – | –
O=C(c1cc(-c2ccccc2Cl)nc2ccccc12)N1CCN(c2ccccn2)CC1 | · | · | – | – | ?
COc1ccccc1Nc1ccncc1[N+](=O)[O-] | – | -64 | – | – | –
OCCCCCN=c1cc(-c2ccccc2)oc2ccc(Cl)cc12 | ? | -62 | ? | – | –
COC(=O)c1ccc(-c2csc(NC(=O)c3ccc(S(=O)(=O)N4CCc5ccccc5C4)cc3)n2)cc1 | – | – | ? | – | –
